The list is not random: actives were taken first. Their share in the collection is about 4.8%.
IL-1B inflam inh – qHTS for Inhibitors of Inflammasome Signaling: IL-1-beta AlphaLISA Primary Screen. THP-1 LPS/ATP IL-1B secretion, AlphaLISA, 16 h; hits give low values. AID 743279, 2014. actives 4.7% (n = 360,000). activity change, % at 57.5 µM; in the data active = activity change below about -50%; inconclusive = mostly about -30% to -49%; also: % is scaled to controls: 0 for no effect and ±100 for the full control effect
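Secreted IL-1B measured by AlphaLISA bead assay after 16 h compound exposure of THP-1 cells; compounds (final up to 57.5 uM) added 1 h before LPS (250 ng/mL) and ATP (1.25 mM) stimulation; lower signal means less secretion.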
ATXN viability – Viability Counterscreen for Primary qHTS for Inhibitors of ATXN expression; S2 cells (HEK-293 line with an ATXN2-luciferase reporter) viability, CellTiter-Fluor protease fluorescence, 24 h; Potency, µM (top dose mostly 56.7 µM), actives largely listed as cytotoxic; actives 0.49% (n = 400,000); AID 651635, 2014; also: potency is read from the fitted curve at half-maximal effect; nearly all actives have a fitted effect of over 40% in size
USP2a inh – qHTS Assay for Inhibitors of Ubiquitin-specific Protease USP2a Using CHOP2 as the Reporter | Ubiquitin carboxyl-terminal hydrolase 2 (Homo sapiens), O75604 | USP2 core, Ub-CHOP2 coupled fluorogenic reporter, 485/531 | Potency, µM (doses to about 38.3 µM), for the others: at the top dose activity change, negative = inhibition, actives largely listed as inhibitors | actives 0.01% (n = 330,000) | AID 463254, 2010;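 also: potency is read from the fitted curve at half-maximal effect; plate controls were DMSO wells for no effect and full inhibition by NEM control for full effect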
Target sequence (O75604 whole entry, looked up): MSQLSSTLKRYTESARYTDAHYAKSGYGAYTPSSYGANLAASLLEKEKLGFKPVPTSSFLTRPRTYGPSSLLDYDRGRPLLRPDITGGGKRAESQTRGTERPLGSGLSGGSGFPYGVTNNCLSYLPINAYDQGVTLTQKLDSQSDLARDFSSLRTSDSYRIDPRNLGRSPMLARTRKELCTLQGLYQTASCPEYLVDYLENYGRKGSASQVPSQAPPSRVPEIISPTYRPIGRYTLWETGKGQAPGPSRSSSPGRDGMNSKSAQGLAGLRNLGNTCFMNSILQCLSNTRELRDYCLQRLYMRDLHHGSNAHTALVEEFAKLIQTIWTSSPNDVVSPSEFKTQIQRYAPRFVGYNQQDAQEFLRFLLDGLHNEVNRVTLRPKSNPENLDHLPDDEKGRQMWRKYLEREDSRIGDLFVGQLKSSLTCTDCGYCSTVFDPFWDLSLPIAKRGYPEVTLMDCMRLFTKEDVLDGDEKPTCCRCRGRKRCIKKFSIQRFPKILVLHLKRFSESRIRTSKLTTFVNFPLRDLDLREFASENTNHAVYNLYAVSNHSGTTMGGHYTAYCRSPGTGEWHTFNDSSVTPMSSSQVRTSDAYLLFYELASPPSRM
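Cell-free coupled assay: 10nM USP2 core preincubated 30min RT with compound in Tris-HCl pH 8.0/CaCl2/CHAPS buffer, then 25nM Ub-CHOP2 and 25nM reporter substrate; fluorescence (Ex 485/Em 531) read after 60min RT, normalized to NEM inhibition, concentration-response curves fitted.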
ATXN2 expr inh – Primary qHTS for Inhibitors of ATXN expression; HEK-293 ATXN2-luciferase reporter, luminescence, 24 h; Potency, µM (highest dose often 57 µM), for the others: top-dose activity change, negative = inhibition, usual class: inhibitors; actives 0.72% (n = 360,000); also: potency is read from the fitted curve at half-maximal effect; % is scaled to controls: 0 for no effect and ±100 for the full control effect; nearly all actives have a fitted effect of over 55% in size
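ATXN2-luciferase reporter cells (luciferase flanked by upstream and downstream ATXN2 gene portions) were treated 24 h at 37 °C with compounds at up to 57 uM. SteadyGlo luminescence gave expression; GF-AFC fluorescence gave viability.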
USP1 inh – Inhibitors of USP1/UAF1: Primary Screen. AID 743255, 2014. recombinant USP1/UAF1, Ub-Rhodamine cleavage fluorescence. actives 0.23% (n = 390,000). Potency, µM (top dose mostly 57.1 µM), for inactives: top-dose activity change, negative = inhibition, most hits filed as inhibitors; also: potency is read from the fitted curve at half-maximal effect; % is scaled to controls: 0 for no effect and ±100 for the full control effect; nearly all actives have a fitted effect of over 60% in size
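1 nM enzyme complex + cpd, 15 min RT; start with Ub-Rho 150nM final; kinetic fluorescence ex 480/em 540, 6 reads q60 s. Buffer 50mM HEPES pH 7.8, 0.5mM EDTA, 0.1 mg/ml BSA, 1mM TCEP, 0.01% Tween-20.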
* hit, by the source's call. Unless noted, calls follow the shape of the dose curve; as a rule, active = well fitted curve in the direction sought with a large enough effect; inconclusive = small, poorly fitted or top-dose-only effect, or another doubt; inactive = no such curve, though single readings can be large; an effect the other way counts as inactive or inconclusive.

How did O=C(Nc1ccccc1N1CCCCC1)c1cc(S(=O)(=O)N2CCOCC2)ccc1F do in these assays?
IL-1B inflam inh: -23; ATXN viability: inactive; USP2a inh: -2%; ATXN2 expr inh: -13%; USP1 inh: -6%

How did CCOC(=O)c1nc(S(C)(=O)=O)ncc1N1CCOCC1 do in these assays?
IL-1B inflam inh: 5; ATXN viability: inactive; USP2a inh: 2%; ATXN2 expr inh: 25%; USP1 inh: -16%

What do the screens show for `CC1=NOC(=O)/C1=C\c1ccc(-c2ccc(Cl)c(C(=O)O)c2)o1`?
IL-1B inflam inh: 18; ATXN viability: inactive; USP2a inh: -2%; ATXN2 expr inh: -1%; USP1 inh: -20%

Results for CCC(C)Oc1ccc(/C=C/c2[nH]c(=O)[nH]c(=O)c2[N+](=O)[O-])cc1OC (stereo not drawn) ?
IL-1B inflam inh: -102*; ATXN viability: inactive; USP2a inh: 1%; ATXN2 expr inh: inconclusive; USP1 inh: -18%

Results for O=[N+]([O-])c1ccc(-c2cnc(SC(c3ccccc3)c3ccccc3)[nH]2)cc1 ?
IL-1B inflam inh: -52*; ATXN viability: inactive; USP2a inh: -1%; ATXN2 expr inh: -29%; USP1 inh: -21%

How did O=[N+]([O-])c1ccc(-[n+]2ccc3ccccc3c2)c([N+](=O)[O-])c1 do in these assays?
IL-1B inflam inh: -105*; ATXN viability: 11µM*; USP2a inh: -1%; ATXN2 expr inh: inconclusive; USP1 inh: inconclusive

What do the screens show for `Cc1ccc(C)c(Nc2c([N+](=O)[O-])c(=O)oc3ccccc23)c1`?
IL-1B inflam inh: -58*; ATXN viability: inactive; USP2a inh: -1%; ATXN2 expr inh: -19%; USP1 inh: -10%

Results for COC(=O)c1oc2ccc(Br)cc2c1NC(=O)CN1CCN(C)CC1 ?
IL-1B inflam inh: -53*; ATXN viability: inactive; ATXN2 expr inh: -9%; USP1 inh: 4%

What do the screens show for `O=C1C(Br)=Cc2cccc3cccc1c23`?
IL-1B inflam inh: -75*; USP2a inh: 23%; ATXN2 expr inh: -6%; USP1 inh: -9%

Results for O=C(Nc1ccccc1)c1nnsc1S(=O)c1ccc(Cl)cc1 (stereo not drawn) ?
IL-1B inflam inh: -107*; ATXN viability: inconclusive; USP2a inh: 0%; ATXN2 expr inh: inconclusive; USP1 inh: -18%

Results for COC(=O)c1sc(C(F)(F)F)c(-c2ccccc2)c1S(=O)(=O)N1CCOCC1 ?
IL-1B inflam inh: 19; ATXN viability: inactive; ATXN2 expr inh: 6%; USP1 inh: -7%

What do the screens show for `CCCCC[C@H](C)N1C[C@@H](COCc2ccccc2)Oc2cc(N3CC[C@@H](O)C3)ccc2S1(=O)=O`?
IL-1B inflam inh: 5; ATXN viability: inconclusive; ATXN2 expr inh: -1%

Results for CCOc1ccccc1NS(=O)(=O)c1c(C(=O)OC)sc2cccc(F)c12 ?
ATXN viability: inactive; ATXN2 expr inh: 2%; USP1 inh: -5%

How did CCOC(=O)CCC1(C(=O)OC)C(=O)CCCCCC=C1C(=O)OC (stereo not drawn) do in these assays?
IL-1B inflam inh: -51*; ATXN viability: inactive; USP1 inh: 6%

What do the screens show for `O=C(NCCc1nnc2n1CCN(Cc1c(F)cccc1F)CC2)c1ccco1`?
ATXN viability: inactive

Results for Nc1nonc1-n1nnc(C(=O)N/N=C/c2cc(Br)cs2)c1-c1ccccc1 ?
IL-1B inflam inh: -92*; ATXN viability: inactive; USP2a inh: 2%; ATXN2 expr inh: 2%; USP1 inh: -32%

What do the screens show for `O=C1C(=Cc2ccco2)CCCC1=Cc1ccco1`?
IL-1B inflam inh: -25; ATXN viability: inactive; ATXN2 expr inh: 59%; USP1 inh: -6%

Results for COc1ccc(C2=NN(C(=O)c3cccs3)C(O)(C(F)(F)F)C2)cc1 (stereo not drawn) ?
IL-1B inflam inh: -52*; ATXN viability: inconclusive; USP2a inh: -2%; ATXN2 expr inh: -5%; USP1 inh: -28%

What do the screens show for `Cc1ccc(S(=O)(=O)Nc2ccc3c(c2)nc(CCN2CCCCC2)n3C)cc1`?
IL-1B inflam inh: -92*; ATXN viability: inactive; USP2a inh: 3%; ATXN2 expr inh: 12%; USP1 inh: -15%

How did COc1ccc(NCc2ccc(OC)c(Cn3ccnc3)c2)c(OC)c1 do in these assays?
IL-1B inflam inh: -69*; ATXN viability: inactive; USP2a inh: 2%; ATXN2 expr inh: 1%; USP1 inh: -6%

What do the screens show for `Cc1ccc2ccccc2[n+]1CCCS(=O)(=O)[O-]`?
IL-1B inflam inh: 0; ATXN viability: inactive; USP2a inh: -1%; ATXN2 expr inh: 0%; USP1 inh: -1%

How did Cn1cc(C=O)c2cc(F)ccc21 do in these assays?
IL-1B inflam inh: 16; ATXN viability: inactive; USP2a inh: 1%; USP1 inh: -24%

Results for Cc1ccc(C)c(NC(=O)CCCN2C(=O)C(c3ccccc3)Oc3cccnc32)c1 (stereo not drawn) ?
ATXN viability: inactive; ATXN2 expr inh: -10%; USP1 inh: -23%

Results for O=C(Nc1cccc(S(=O)(=O)c2cccc(NC(=O)C3CC3)c2)c1)C1CC1 ?
IL-1B inflam inh: -74*; ATXN viability: inactive; USP2a inh: 1%; ATXN2 expr inh: -22%; USP1 inh: 5%

Results for O=C(CN1C(=O)NC2(CCCC2)C1=O)NCc1ccc(Cl)cc1 ?
IL-1B inflam inh: -51*; ATXN viability: inactive; USP2a inh: 1%; ATXN2 expr inh: 12%; USP1 inh: -1%

What do the screens show for `CCN(CC)CCNc1ncnc2c1sc1nc(N3CCOCC3)c3c(c12)CC(C)(C)SC3`?
IL-1B inflam inh: 4; USP2a inh: -1%; USP1 inh: -14%

How did O=C(/C=C/c1ccncc1)c1ccc2c(c1)OCCO2 do in these assays?
IL-1B inflam inh: -98*; ATXN viability: inconclusive; USP2a inh: -1%; ATXN2 expr inh: -8%; USP1 inh: -12%

Results for CCCCC(=O)Nc1ccc(C(=O)c2ccccc2)cc1 ?
IL-1B inflam inh: -60*; ATXN viability: inactive; USP2a inh: -1%; ATXN2 expr inh: 30%; USP1 inh: -19%

Results for O=C(O)c1ccc(Cn2cc(/C=C\[N+](=O)[O-])c3ccccc32)o1 ?
IL-1B inflam inh: 12; USP2a inh: 1%; USP1 inh: -3%

Results for COc1ccc(/C=N/NC(=O)CCC(=O)Nc2ccc(Br)cc2)c(OC)c1 ?
IL-1B inflam inh: -75*; ATXN viability: inactive; USP2a inh: -2%; ATXN2 expr inh: -33%; USP1 inh: -5%
